The results in this text go back to PubChem BioAssay (Tox21).

Results filed as inconclusive are left out. Calls of active or inactive are those of the source. Calls follow the shape of the dose curve; as a rule, active = well fitted cell-killing curve with a large enough effect in the repeat runs; inconclusive = weak or mixed curves; inactive = flat fitted curve, though single readings scatter.
% is scaled to controls: 0 for no effect and ±100 for the full control effect.

The assay is described as follows: qHTS RealTime-Glo MT Cell Viability Assay in HepG2 cells - 32 hour (AID 1224877). Also: nearly all actives have a fitted effect of over 55% in size. The note with it: RealTime-Glo luminescence; series mostly up to 76.8 µM. The text has this: U.S. Tox21 Program National Center for Advancing Translational Sciences [NCATS] NIH Chemical Genomics Center [NCGC] U.S. Environmental Protection Agency [EPA] National Institutes of Environmental Health Sciences [NIEHS] National Toxicology Program [NTP] U.S. Food and Drug Administration [FDA] Tox21 Assay Overview: Measure of cell viability is critical in the cell-base assay. Analysis of cell viability is necessary for the characterization of cell responses to cytotoxic drugs and environmental stress. A RealTime-Glo MT Cell Viability Assay to monitor cell viability in real time of continues cell culture during 40 hours of compound treatment was used to screen Tox21 10K library compounds in HepG2 cells. The RealTime-Glo MT Cell Viability Assay is a nonlytic, homogeneous, bioluminescent method to measure cell viability in real time using a simple, plate-based method. The assay involves adding NanoLuc luciferase and a cell-permeant prosubstrate to cells in culture. Viable cells reduce the proprietary prosubstrate to generate a substrate for NanoLuc luciferase. This substrate diffuses from cells into the surrounding culture medium, where it is rapidly used by the NanoLuc Enzyme to produce a luminescent signal. The signal correlates with the number of viable cells, making the assay well suited for cytotoxicity studies.
Tox21 Assay Protocol Summary: The mixture of HepG2 cell suspension and reagents were dispensed at 600cells/6 ul/well in 1536-well tissue culture treated black solid bottom plates using a Multidrop dispenser. After the assay plates were incubated at a 37 C/5% CO2 incubator for 5 hours, 23 nL of compounds dissolved in DMSO, positive and negative controls was transferred to the assay plate by a pintool work station. The plates were incubated at 37 C for 40 hours. The luminescence intensity were measured at 0h, 8h, 16h, 24h, 32h and 40h time points using ViewLux plate reader during compound treatment.
In general terms: Quantitative high-throughput screening tests each substance at several concentrations.
In the case of `CC1(C)[C@H]2CC[C@](C)(C2)[C@H]1O`, the outcome was inactive.
Take `CCC/C=C(\C=O)CC`: the compound was classed as inactive.
With `O=C1c2ccccc2C(=O)c2cc(Cl)ccc21`, the activity change, negative = cytotoxic was -5.12% [at 6.97 µM] (inactive).
`OCC1(CO)COCOC1`: the call was inactive.
The same measure, in the same setting: with `CNCCS(=O)(=O)O` the entry was “inactive”; with `OC[C@@H](O)C(O)[C@@H](O)CO` (stereo not given in full), “inactive”; with `CCCCCCCCCCCCCBr`, “inactive”.
As for `O=C(O)CNC(=O)CNC(=O)CNC(=O)CSC(=O)c1ccccc1`, the outcome was inactive.
Still for that read-out and setting: with `CC(C)NC(=O)c1ccc(C=O)cc1` the entry was “inactive”; with `CC(C)(CO)C(O)C(=O)NCCCO` (stereo not given), “inactive”.
The same measure, in the same setting: with `CCc1occc(=O)c1O` the entry was “inactive”; with `CC(=O)CC(=O)OC(C)(C)C`, “inactive”.
The same measure, in the same setting: with `COc1cc(OC)nc(O[C@H](C(=O)O)C(OC)(c2ccccc2)c2ccccc2)n1` the entry was “inactive”.
Take `COP(=O)(O)OP(=O)(O)OC`: the compound was classed as inactive.
The same measure, in the same setting: the entry for `CCN1CCCC1CN` (stereo not given) is “inactive”; for `Cc1c(NC(=O)c2cccnc2)c(=O)n(-c2ccccc2)n1C` it is “inactive”.
On to `C=CC(=O)CCCCC`, for which the outcome was inactive.
Turning to `CCn1cc(C(=O)O)c(=O)c2cnc(N3CCCC3)nc21`, the activity change, negative = cytotoxic is -0.35% [at 6.97 µM] (inactive).
As to `CC(Oc1cc(Cl)ccc1Cl)C(=O)O` (stereo not given), the result was inactive.
As to `O=C(CN1CCNCC1)NC1CCCCC1`, the call was inactive.
With `N#Cc1cscn1`, the compound was classed as inactive.
For the compound `CC12CCC(C1)C(C)(C)C2O` (stereo not given), the compound was classed as inactive.
Take `CCO`: the compound was classed as inactive.
Still for that read-out and setting: the entry for `CC(C)OC(=O)OCOP(=O)(CO[C@H](C)Cn1cnc2c(N)ncnc21)OCOC(=O)OC(C)C` is “inactive”.
Regarding `O=C(O)c1cc2ccccc2nc1C(=O)O`, the call was inactive.
As for `CCC[C@@H]1C[C@@H](C(=O)N[C@@H]([C@H]2O[C@H](SC)[C@H](O)[C@@H](O)[C@H]2O)[C@@H](C)O)N(C)C1`, the call was inactive.
As to `OCC(O)CN1CCN(c2ccccc2)CC1` (stereo not given), the compound was called inactive.
Same read-out and setting: with `Nc1nnnn1-c1ccccc1` the entry was “inactive”; with `O=C(O)[C@H](O)c1ccccc1`, “inactive”.
On to `CC1(C)CC(OC(=O)CCCCCCCCC(=O)OC2CC(C)(C)NC(C)(C)C2)CC(C)(C)N1`, for which the activity change, negative = cytotoxic is 3.56% [at 15.8 µM] (inactive).
As to `O=C[O][Al]([O]C=O)[O]C=O`, the compound was called inactive.
Same read-out and setting: the entry for `O=NN(CCCl)C(=O)NC1CCCCC1` is “inactive”.
On to `CCC(=O)c1c(O)cc(O)cc1O`, for which the compound was classed as inactive.
For the compound `CCCC(=O)OCCC(C)CCC=C(C)C` (stereo not given), the outcome was inactive.
Turning to `OC1OCCOC1O` (stereo not given), the outcome was inactive.
As to `CCCCC1CCC(O)CC1` (stereo not given), the result was inactive.
Same read-out and setting: with `O=C(Cn1ccnc1[N+](=O)[O-])NCc1ccccc1` the entry was “inactive”.
As to `[O]=[Mo](=[O])=[O]`, the activity change, negative = cytotoxic was 0.396% [at 15.8 µM] (inactive).
As for `CC(=O)CCC1=C(C)CCCC1(C)C`, the compound was called inactive.
Still for that read-out and setting: with `CC(C)Cn1cnc2c1c(=O)n(C)c(=O)n2C` the entry was “inactive”.
